KCNQ2 inh: rat KCNQ2 potassium channel inhibitors, primary screen, cell-based, CHO-K1, FluxOR thallium flux, B-score. 20 min; active compounds read low. Potassium voltage-gated channel subfamily KQT member 2 (Rattus norvegicus), O88943. B-score at 10 µM. AID 2156, 2009. 310,000 compounds, 1.1% hits;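 active = fluorescence ratio B-score at most minus 3 library SDs, with starting brightness B-score within 2 library SDs, cut at about -5.5 in these data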
Target sequence (O88943 whole entry, looked up): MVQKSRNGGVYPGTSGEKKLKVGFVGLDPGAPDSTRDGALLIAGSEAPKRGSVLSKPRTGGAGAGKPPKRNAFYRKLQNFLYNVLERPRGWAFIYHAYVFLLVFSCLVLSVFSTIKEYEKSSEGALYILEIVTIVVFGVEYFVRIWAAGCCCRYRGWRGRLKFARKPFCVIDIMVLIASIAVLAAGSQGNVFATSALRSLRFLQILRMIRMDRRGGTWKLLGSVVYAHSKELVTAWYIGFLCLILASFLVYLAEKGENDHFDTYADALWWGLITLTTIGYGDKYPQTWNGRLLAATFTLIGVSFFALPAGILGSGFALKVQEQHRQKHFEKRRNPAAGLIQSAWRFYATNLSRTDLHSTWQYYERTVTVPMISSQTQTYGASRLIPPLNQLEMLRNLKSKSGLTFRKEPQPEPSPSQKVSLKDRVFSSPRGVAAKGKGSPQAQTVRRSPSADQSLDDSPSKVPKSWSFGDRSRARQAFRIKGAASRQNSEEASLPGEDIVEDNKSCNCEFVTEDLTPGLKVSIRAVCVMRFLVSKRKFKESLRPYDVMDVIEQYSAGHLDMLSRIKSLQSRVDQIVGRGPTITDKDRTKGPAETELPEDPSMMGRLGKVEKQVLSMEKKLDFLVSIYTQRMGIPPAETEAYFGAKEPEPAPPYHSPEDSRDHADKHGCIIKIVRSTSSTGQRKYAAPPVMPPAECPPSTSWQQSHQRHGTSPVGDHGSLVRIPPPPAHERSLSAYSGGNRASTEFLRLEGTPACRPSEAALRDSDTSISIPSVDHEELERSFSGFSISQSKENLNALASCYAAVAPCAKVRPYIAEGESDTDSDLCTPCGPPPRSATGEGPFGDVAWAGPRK
KCNQ2 pot: potentiators of rat KCNQ2 potassium channel. CHO-K1 KCNQ2, FluxOR thallium flux fluorescence; active compounds read high. B-score at 10 µM. Potassium voltage-gated channel subfamily KQT member 2 (Rattus norvegicus), O88943. 310,000 compounds, 0.54% hits;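 active = fluorescence ratio B-score at least 3 SD of library B-scores, with initial fluorescence B-score within 3 of them, cut at about 5.3 in these data; same plate scores as AID 2156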;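 note: B-score of peak minus minimum over baseline fluorescence ratio after K+ and Tl+ stimulus; positive B-score means potentiation of KCNQ2 with more thallium influx and brighter signal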
The depositor's hits bear a star; i = inactive; . = not tested or not shown. Compounds with a hit are over-represented: about 1.6% of the library has one in this group of screens.

SMILES | KCNQ2 inh | KCNQ2 pot
O=C(COc1ccc(F)c(Cl)c1)N1CCCCCCC1 | i | .
Nc1ccccc1C(=O)Nc1cccc2ccccc12 | i | .
OCCN1CCN(c2nc(-c3ccccc3)c3cc(Cl)ccc3n2)CC1 | i | .
Cc1c(C(=O)O)oc2ccc(S(=O)(=O)N3CCCC3)cc12 | i | .
CCc1cccc(CC)c1NC(=O)c1ccccc1CCc1ccccc1 | -6.1* | -6.1
Cc1cc(=O)c2cc(Br)ccc2n1CC(=O)NCc1ccccc1 | -8.3* | -8.3
COc1cccc(C(c2nnnn2Cc2ccco2)N2CCN(c3cccc(C)c3C)CC2)c1OC (stereo not drawn) | -6.2* | -6.2
CC(=O)O[C@@H]1[C@@H](O)[C@@H](O)[C@H](Oc2c(-c3ccc(O)cc3)oc3c(CC=C(C)C)c(O)cc(O)c3c2=O)O[C@H]1C | -10* | -10
CC(C)(C)c1ccc(CSc2nnc(-c3ccccn3)n2Cc2ccco2)cc1 | -5.6* | -5.6
Cc1ccc(N=Nc2ccc(O)c3ncccc23)cc1C | i | 2.8
Cc1ccc(C2=NOC(C)(c3nnc(-c4cccc(Cl)c4)o3)C2)cc1 (stereo not drawn) | i | .
OC(c1cc(-c2ccc(Cl)cc2)nc2ccccc12)C1CCCCN1 (stereo not drawn) | -7.3* | -7.3
Clc1ccc2nc(N3CCNCC3)nc(-c3ccccc3)c2c1 | -5.9* | -5.9
Cc1ccc(C(=O)N2CCC3(CC2)Oc2ccc(Cl)cc2C(=O)C32CC(c3cccnc3)=NO2)s1 (stereo not drawn) | i | .
CCOc1ccccc1CNS(=O)(=O)c1cnc[nH]1 | i | 0.07
Cc1ccc2nc(-c3ccccn3)cc(C(=O)N3CCN(c4ncccn4)CC3)c2c1 | i | 0.46
Cc1ccc(S(=O)(=O)N2CCN(CC(=O)NC3CCCc4ccccc43)CC2)c(C)c1 (stereo not drawn) | -6.1* | -6.1
O=C(Nc1cccc(-c2cn3c(n2)SCC3)c1)c1ccc(Br)o1 | i | .
O=C(NC(=S)Nc1ccc2oc(=O)ccc2c1)c1cccc(Cl)c1 | i | 0.04
Clc1ccc(COc2ccccc2CNCc2cccnc2)cc1 | i | 0.38
COc1cc(OC)cc(C(=O)NNC(=O)C2CCCC2)c1 | i | .
CC(=O)N1CCCc2cc(S(=O)(=O)N3CCCC(C(=O)Nc4cccc(C)c4)C3)ccc21 (stereo not drawn) | i | .
COc1ccc(C)cc1NC(=O)C(=O)NNC(=O)COc1ccc(Cl)cc1 | i | 11*
C/C=C/c1ccc(OCCCCOc2ccccc2C(C)=O)c(OC)c1 | -7.5* | -7.5
N/C(=N\OC(=O)Nc1ccccc1)c1ncc(C(F)(F)F)cc1Cl | i | .
SMILES | KCNQ2 inh | KCNQ2 pot
CN1CCN(C2=Cc3ccc(Cl)cc3Sc3ccc(F)cc32)CC1 | i | .
COc1ccc(CNCc2cccc(C)c2)cc1 | i | 0.68
O=C(NCC1CCCCC1)c1cccc(Br)c1 | i | .
CNc1ccccc1C(C)(C)c1cn(-c2ccc([N+](=O)[O-])cc2)nn1 | i | 0.99
COC(=O)c1sc2nc(N3CCCCC3)c3c(c2c1N)CCCC3 | i | 2
CC(C)CCNC(=O)C(=O)NCC1OCCCN1S(=O)(=O)c1cccs1 (stereo not drawn) | i | 1.3
O=C(NCc1nc2ccccc2[nH]1)c1ccccc1F | i | 1.1
Cc1ccc(-c2ccc(C(=O)Nc3ccccc3)o2)c2ccccc12 | -5.7* | -5.7
COc1ccc(NC(=O)CSCC(=O)Nc2ccccc2N2CCCC2)cc1 | i | 0.75
Cc1ccc(S(=O)(=O)Nc2cc3c(C(=O)Nc4ccccc4)c(C)oc3c3ccccc23)cc1 | i | .
CCOc1ccc(N(CC(=O)N2CCc3ccccc32)S(=O)(=O)c2c(C)noc2C)cc1 | i | .
Cn1nc(-c2ccc(N3CCCCC3)c(NC(=O)c3ccco3)c2)c2ccccc2c1=O | -5.6* | -5.6
COc1ccc(Cc2c(Cl)ncnc2Cl)cc1 | i | .
CCOC(=O)CNc1c(-c2ccc(O)cc2)nc2ccc(Cl)cn12 | -5.7* | -5.7
Cc1ccccc1/C(N)=N/OC(=O)N1c2ccccc2Sc2ccccc21 | -5.8* | -5.8
COc1ccc(C(=O)NC(NC(=S)Nc2ccc(S(N)(=O)=O)cc2)C(Cl)(Cl)Cl)cc1 (stereo not drawn) | i | .
COc1ccc(C(=O)NCC(c2ccco2)N2CCc3ccccc3C2)cc1 (stereo not drawn) | i | .
Cc1c(Cl)cccc1NC(=O)CSc1nncn1-c1ccccn1 | i | .
CS(=O)(=O)Nc1ccc(C2=NN(C(=O)CCCC(=O)O)C(c3cccs3)C2)cc1 (stereo not drawn) | i | .
CCCc1cc(C(=O)N2CCN(c3ccc(C(F)(F)F)cn3)CC2)sc1C | i | .
CC(C)c1ccc(NC(=O)Cc2ccc(NC3=NC4CS(=O)(=O)CC4S3)cc2)cc1 (stereo not drawn) | i | .
CN1c2ccccc2C(C)(C)C12CC(CCl)=NO2 (stereo not drawn) | i | 0.63
C/C(=N\N=C(/C)c1cccc(N)c1)c1cccc(N)c1 | i | 0.3
Clc1nnc(NN=C2CCCC2)c2ccccc12 | i | 9.5*
CCOC(=O)C1(CCc2ccccc2)CCN(Cc2cccc3nccnc23)CC1 | -5.9* | -5.9
SMILES | KCNQ2 inh | KCNQ2 pot
NC(=O)COC(=O)c1oc2ccccc2c1CSc1ccc(Cl)cc1 | i | .
COc1ccccc1-c1cnn2c(NCCc3ccccc3)cc(C)nc12 | -7.1* | -7.1
CC(C)c1nc(SCC(=O)Nc2c[nH]c(=O)[nH]c2=O)c2cnn(-c3ccccc3)c2n1 | i | 0.15
COc1ccccc1OCC(=O)Nc1ccccc1C(=O)N1CCCC1 | i | 0.04
COc1cccc(/C=N/Nc2ncnc3scc(-c4ccccc4)c23)c1OC | -6* | -6
CCn1ccnc1CN(C)Cc1cn(-c2cccc(C)c2)nc1-c1cccc(F)c1 | i | .
O=C(COc1ccc(Br)cc1)NCCCNC(=O)c1ccncc1 | i | 0.4
Cc1cc(C)nc(SCC(=O)N(C)CC(=O)Nc2c(Cl)cccc2Cl)n1 | i | .
CCN1CCSc2ccc(C(=O)NCc3ccccc3Br)cc21 | -6.1* | -6.1
Cc1ccccc1Nc1nnc(SCC(=O)NC2CCCc3ccccc32)s1 (stereo not drawn) | i | .
CCCCC(=O)Nc1ccccc1N1CCOCC1 | i | 1.6
Cc1c[nH]c2cccc(OCC(CNC(C)(C)C)OC(=O)c3ccccc3)c12 (stereo not drawn) | i | .

Source: PubChem BioAssay
